The results in this text go back to PubChem BioAssay.

Assay [1] is described as follows: compounds binding Alexa647 anti-His antibody – biochemical, small-molecule microarray, 635 nm fluorescence, artefact control for SMM control protein annotation, primary screen (AID 1128).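 Also: score merges feature fluorescence with signal-to-noise for each printed compound spot.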 Particulars: higher = more signal.
In assay [2] the test system is Human papillomavirus type 1a E7 protein (residues 1-88). Briefly: HPV1a E7 small-molecule binders, primary screen, biochemical, small-molecule microarray, residues 1-88, 635 nm (AID 1129). Particulars: small-molecule microarray binding, fluorescence 635 nm; higher = more signal.
Assay [3] deals with Focal adhesion kinase 1 (Homo sapiens) (UniProt Q05397). Briefly: PTK2 protein binding on printed compound slides – biochemical, small-molecule microarray, 635/667 nm fluorescence, BSA, DTT, primary screen (AID 1130).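 Also: composite of spot emission at 667 nm and signal to noise over triplicate slides.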 Particulars: 635 nm fluorescence, higher = more signal.
The subject of assay [4] is Fibrinogen (Alexa647-labelled). Briefly: Alexa647-fibrinogen binding to printed small molecules – biochemical, small-molecule microarray, 635/667 nm fluorescence, artefact control for SMM control-protein annotation, profiling panel (AID 1131).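 Also: z-score merges 667 nm fluorescence with per-spot signal-to-noise over triplicate slides.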 Particulars: fibrinogen-A647 binding fluorescence, higher = more signal.
Assay [5] concerns the target Follistatin (Homo sapiens) (UniProt P19883). Briefly: FST protein binding to printed compounds – biochemical, small-molecule microarray, 635/667 nm fluorescence, primary screen (AID 1132). The following applies: 635 nm fluorescence, higher = more signal.
For assay [6], the target named is Fibroblast growth factor 2 (Homo sapiens) (UniProt P09038). Briefly: basic fibroblast growth factor binding to printed compounds – biochemical, small-molecule microarray, 635/667 nm fluorescence, primary screen (AID 1133). The following applies: FGF2, fluorescence 635/667, higher = more signal.
A short description of assay [7]: JC-1 mitochondrial potential readout, lung cancer cells – cell-based, A549, JC-1 fluorescence, basal, 24 h, 100 nL, profiling panel (AID 1138).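 Also: A549 lung adenocarcinoma cells under basal conditions with no added stimulus; test concentration not given here.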 The following applies: higher = more signal.
A further assay concerns Lefty1. Briefly: Lefty1 protein binding to printed compounds – biochemical, small-molecule microarray, 635/667 nm fluorescence, primary screen (AID 1139). Particulars: fluorescence 635/667, higher = more signal.
Assay [8] concerns wheat germ agglutinin (Triticum aestivum), Alexa647-labelled. Briefly: Alexa647-WGA lectin binding to printed small molecules – biochemical, small-molecule microarray, 635/667 nm fluorescence, artefact control for SMM control-protein annotation, profiling panel (AID 1140).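 Also: score merges 667 nm feature emission with signal to noise over triplicate slides.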 The following applies: WGA-A647 binding, 635 nm fluorescence, higher = more signal.
The target in assay [9] is Luciferin 4-monooxygenase (Photinus pyralis) (UniProt P08659). Briefly: inhibition of purified Photinus pyralis luciferase – biochemical, luminescence, purified enzyme, 2006 set, primary screen (AID 1141).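 Also: cell-free assay with purified firefly luciferase at 100 ng per well in PBS; test concentration not given here.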 Particulars: purified firefly luciferase, SteadyGlo luminescence, 30 min; higher = more signal, called active from +8 up or from −8 down.
Assay [10] concerns Wnt5a (protein binding on small-molecule microarray). Briefly: small molecules binding Wnt5a protein – biophysical, small-molecule microarray, 635/667 nm fluorescence, primary screen (AID 1142).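 Also: fluorescence read at 667 nm with signal to noise per printed feature.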 Particulars: 635 nm fluorescence, higher = more signal.
A short description of assay [11]: ATP-based viability of Huh7 replicon cells – cell-based, CellTiter-Glo luminescence, basal, 48 h, cytotoxicity control for HCV replication inhibitor project, primary screen (AID 1143).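 Also: Huh7 hepatoma cells carrying a hepatitis C replication reporter with no stimulus; test concentration not given here.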 Particulars: higher = more signal, called active from +8 up or from −8 down.
Assay [12] can be described thus: Pseudomonas biofilm growth suppression – PAO1 strain, BacTiter-Glo luminescence, LB-PBS, primary screen (AID 1144). Particulars: P. aeruginosa PAO1 biofilm, 12 h, higher = more signal.
Assay [13] can be described thus: basal CRE-LacZ reporter activity in PC12 – cell-based, unstimulated, primary screen (AID 1145). The following applies: no forskolin, luminescence, 4.5 h, higher = more signal, called active from +8 up or from −8 down.
Assay [14] is described as follows: forskolin-driven CRE-LacZ activity in PC12 – cell-based, CRE-LacZ reporter, forskolin-stimulated, primary screen (AID 1146).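 Also: PC12 cells with 6xCRE LacZ reporter stimulated by forskolin 10 µM; beta-galactosidase reporter signal reflecting CREB driven transcription.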 Particulars: luminescence, 4.5 h, higher = more signal, called active from +8 up or from −8 down.
The target in assay [15] is Streptavidin (Streptomyces avidinii) (UniProt P22629). Briefly: compounds binding control protein streptavidin – biophysical, small-molecule microarray, 635/667 nm fluorescence, artefact control for SMM compound annotation, primary screen (AID 1147).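 Also: signal reflects streptavidin binding to arrayed compounds as a control protein.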 Particulars: higher = more signal.
The nature of assay [16]: probe aInhba binding on compound microarray – biochemical, small-molecule microarray, 635/667 nm fluorescence, primary screen (AID 1148).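 Also: score merges 667nm spot fluorescence with signal-to-noise for antibody binding to printed compounds.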 The following applies: higher = more signal.
The target in assay [17] is Torsin-1A (Homo sapiens) (UniProt O14656). Briefly: TOR1A wild-type binding on microarray – cell lysate, small-molecule microarray, lysate, 635/667 nm, primary screen (AID 1149). The following applies: COS7 hTOR1A-WT lysate, 635 nm fluorescence, higher = more signal.
For assay [18] the target is unchanged. Briefly: torsin A mutant lysate binding on microarrays – cell lysate, small-molecule microarray, COS7 lysate, 635/667 nm fluorescence, primary screen (AID 1150).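 Also: score pools 667 nm emission and signal to noise measuring lysate protein binding.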 The following applies: COS7 hTOR1A mutant lysate, 635 nm fluorescence, higher = more signal.
In assay [19] the test system is Sonic hedgehog protein (Shh). Briefly: Sonic hedgehog microarray binding compounds – biochemical, small-molecule microarray, 635/667 nm fluorescence, primary screen (AID 1151).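 Also: Shh protein binding to compounds spotted on small-molecule microarray slides; score combines spot fluorescence intensity with signal-to-noise across triplicate slides.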 The following applies: 635 nm fluorescence, higher = more signal.

SMILES strings stand for the structures. Calls of active or inactive are those of the source. Unless noted, no rule for the calls is given here.

Fibroblast growth factor 2 (Homo sapiens), sequence (P09038 whole entry, looked up): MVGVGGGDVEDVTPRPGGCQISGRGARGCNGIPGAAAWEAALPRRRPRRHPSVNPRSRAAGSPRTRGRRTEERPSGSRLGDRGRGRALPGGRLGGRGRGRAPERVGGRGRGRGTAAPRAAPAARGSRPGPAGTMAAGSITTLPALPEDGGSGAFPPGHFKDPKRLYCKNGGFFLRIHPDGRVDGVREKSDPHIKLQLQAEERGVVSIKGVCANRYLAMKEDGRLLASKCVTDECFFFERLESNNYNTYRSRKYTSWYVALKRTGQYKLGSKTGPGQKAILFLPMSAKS
Torsin-1A (Homo sapiens), sequence (O14656 whole entry, looked up): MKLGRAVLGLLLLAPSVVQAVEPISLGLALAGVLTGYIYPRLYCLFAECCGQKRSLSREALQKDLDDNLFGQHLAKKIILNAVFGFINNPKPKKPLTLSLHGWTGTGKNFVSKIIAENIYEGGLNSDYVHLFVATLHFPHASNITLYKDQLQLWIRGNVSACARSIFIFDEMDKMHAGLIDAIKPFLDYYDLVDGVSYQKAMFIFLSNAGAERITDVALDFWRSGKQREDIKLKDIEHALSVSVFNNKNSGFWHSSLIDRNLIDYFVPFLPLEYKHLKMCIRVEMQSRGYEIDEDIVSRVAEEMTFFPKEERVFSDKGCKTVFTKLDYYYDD
Streptavidin (Streptomyces avidinii), sequence (P22629 whole entry, looked up): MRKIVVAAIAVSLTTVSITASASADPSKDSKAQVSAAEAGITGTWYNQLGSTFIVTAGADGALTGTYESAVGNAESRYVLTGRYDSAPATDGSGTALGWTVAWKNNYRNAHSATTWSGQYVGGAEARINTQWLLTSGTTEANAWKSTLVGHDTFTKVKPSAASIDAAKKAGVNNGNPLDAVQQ
Focal adhesion kinase 1 (Homo sapiens), sequence (Q05397 whole entry, looked up): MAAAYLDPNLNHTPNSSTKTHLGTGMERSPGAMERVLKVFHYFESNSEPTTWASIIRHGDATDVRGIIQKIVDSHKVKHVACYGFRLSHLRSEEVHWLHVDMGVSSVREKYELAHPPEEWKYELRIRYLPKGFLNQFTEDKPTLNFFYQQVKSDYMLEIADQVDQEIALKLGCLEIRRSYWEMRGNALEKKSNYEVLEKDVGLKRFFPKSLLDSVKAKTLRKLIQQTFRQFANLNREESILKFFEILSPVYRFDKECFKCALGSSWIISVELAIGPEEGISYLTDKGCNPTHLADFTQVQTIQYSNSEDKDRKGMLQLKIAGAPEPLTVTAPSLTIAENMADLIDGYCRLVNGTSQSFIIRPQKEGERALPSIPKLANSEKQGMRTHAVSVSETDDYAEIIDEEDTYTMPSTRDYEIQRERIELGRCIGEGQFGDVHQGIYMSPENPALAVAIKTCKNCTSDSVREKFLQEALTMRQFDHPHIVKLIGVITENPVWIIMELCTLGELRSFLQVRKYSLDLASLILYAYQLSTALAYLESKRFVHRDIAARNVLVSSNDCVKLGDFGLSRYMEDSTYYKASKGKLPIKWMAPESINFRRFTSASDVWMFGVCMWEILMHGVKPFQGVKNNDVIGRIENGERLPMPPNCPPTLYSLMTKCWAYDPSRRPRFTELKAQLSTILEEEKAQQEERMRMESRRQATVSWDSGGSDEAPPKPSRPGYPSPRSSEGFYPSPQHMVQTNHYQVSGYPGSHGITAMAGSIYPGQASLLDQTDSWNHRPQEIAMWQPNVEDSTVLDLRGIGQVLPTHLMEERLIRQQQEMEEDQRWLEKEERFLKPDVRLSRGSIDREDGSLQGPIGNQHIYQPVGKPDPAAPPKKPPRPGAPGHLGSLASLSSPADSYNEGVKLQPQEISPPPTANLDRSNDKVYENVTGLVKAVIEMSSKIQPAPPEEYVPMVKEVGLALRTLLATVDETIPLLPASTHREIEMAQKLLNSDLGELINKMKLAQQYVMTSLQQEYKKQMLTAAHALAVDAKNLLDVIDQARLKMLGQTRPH
Luciferin 4-monooxygenase (Photinus pyralis), sequence (P08659 whole entry, looked up): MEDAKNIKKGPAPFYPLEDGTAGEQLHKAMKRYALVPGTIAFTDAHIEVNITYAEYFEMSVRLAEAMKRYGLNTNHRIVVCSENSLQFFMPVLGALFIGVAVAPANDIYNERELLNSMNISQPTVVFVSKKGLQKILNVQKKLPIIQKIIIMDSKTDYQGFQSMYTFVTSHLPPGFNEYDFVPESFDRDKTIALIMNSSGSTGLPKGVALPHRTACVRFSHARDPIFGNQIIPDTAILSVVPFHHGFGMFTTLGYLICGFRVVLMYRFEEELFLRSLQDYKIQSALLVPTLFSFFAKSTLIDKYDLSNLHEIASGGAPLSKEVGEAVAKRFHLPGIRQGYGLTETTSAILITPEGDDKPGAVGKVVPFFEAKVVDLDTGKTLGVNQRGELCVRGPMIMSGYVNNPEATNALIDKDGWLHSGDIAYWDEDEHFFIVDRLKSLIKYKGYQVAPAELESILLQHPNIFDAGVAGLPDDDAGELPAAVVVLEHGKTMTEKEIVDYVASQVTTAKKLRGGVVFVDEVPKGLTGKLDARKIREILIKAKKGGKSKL
Follistatin (Homo sapiens), sequence (P19883 whole entry, looked up): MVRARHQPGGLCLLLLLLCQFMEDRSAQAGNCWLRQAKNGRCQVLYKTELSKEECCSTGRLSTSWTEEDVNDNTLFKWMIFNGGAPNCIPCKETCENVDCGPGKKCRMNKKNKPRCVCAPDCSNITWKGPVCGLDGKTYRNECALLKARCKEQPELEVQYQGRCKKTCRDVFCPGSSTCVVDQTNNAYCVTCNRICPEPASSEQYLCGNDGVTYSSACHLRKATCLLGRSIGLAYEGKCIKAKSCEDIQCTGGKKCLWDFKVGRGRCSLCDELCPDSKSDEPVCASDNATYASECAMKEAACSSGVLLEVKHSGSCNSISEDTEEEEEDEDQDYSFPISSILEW

`O=C(C1N=C(c2ccc(OCCCO)cc2)N(c2ccccc2)O1)N1CCOCC1` (stereo not given): the composite z-score in assay [1] was found to be 0.548; in assay [2], 1.2; in [3] it was 0.497; in [4], 0.966; in assay [5] it was 1.22; in assay [6], 0.667. For the same compound, the composite z-score was found to be 0.842 with Lefty1; 0.388 in assay [8]; 0.427 in assay [10]; 0.637 in assay [15]; 0.0947 in assay [16]; 0.652 with Torsin-1A (Homo sapiens) [17]. Also, the figures for the composite z-score (with Torsin-1A (Homo sapiens) [18]; in assay [19]) were 0.219 and 0.476, respectively. The z-score in assay [7] is 0.211; in [9], -12 (active); in [11], -3.19 (inactive); in assay [12] it was -0.59 (inactive); in assay [13], 0.185 (inactive); in assay [14], -0.472 (inactive).

Consider `[N-]=[N+]=Nc1ccccc1C[C@@]1(C(=O)NCCN2CCOCC2)N=C(c2ccc(OCCCO)cc2)O[C@@H]1c1ccccc1`, for which the composite z-score came out at 0.76 in [1]; 1.26 in [2]; 0.85 in assay [3]; 1.03 in assay [4]; 1.3 in assay [5]; 1.19 in assay [6]. Besides, the composite z-score in the assay on Lefty1 worked out at 0.7; in assay [8] it was 0.823; in [10] it was 0.785; in assay [15] it was 0.302; in assay [16], 0.258; with Torsin-1A (Homo sapiens) [17], 0.304. Besides, the composite z-score in the assay with Torsin-1A (Homo sapiens) [18] was 0.617; in assay [19] it was 0.721. For the same compound, the z-score in assay [7] is 0.662; in assay [9], -1.7 (inactive); in assay [11], -3.8 (inactive); in assay [12] it was -0.49 (inactive); in assay [13], -0.435 (inactive); in [14], -1.61 (inactive).

As for `COc1cc2c(cc1O)C(C1CC1)N(Cc1cc3c(cc1Br)OCO3)CC2` (stereo not given), the composite z-score in [1] is -1.4; in [2], -0.603; in [3], -0.629; in assay [4], -0.736; in assay [5], -0.774; in [6], -0.746. For the same compound, the composite z-score is -1.01 with Lefty1; -0.503 in assay [8]; -0.481 in [10]; -0.735 in assay [15]; -0.179 in [16]; -0.151 in the assay with Torsin-1A (Homo sapiens) [17]. Also, the values for the composite z-score (in the assay with Torsin-1A (Homo sapiens) [18]; in assay [19]) were -0.416 and -1.09, respectively. The z-score in assay [7] was -0.721; in [9], -0.0849 (inactive); in assay [11], -5.73 (inactive); in assay [12], -0.109 (inactive); in [13], 0.245 (inactive); in assay [14] it was 4.34 (inactive).

`CC(C)C(=C=CC[C@@H](O)c1ccccc1OCCO)CCO`: the composite z-score in assay [1] was 2.31; in assay [2], 0.43; in assay [3] it was 0.306; in assay [4] it was 0.442; in [5], 0.71; in [6], 0.853. Besides, the composite z-score was 0.352 with Lefty1; 0.201 in assay [8]; -0.0322 in [10]; 0.666 in assay [15]; -0.016 in [16]; -0.502 with Torsin-1A (Homo sapiens) [17]. For the same compound, the composite z-score was -0.455 with Torsin-1A (Homo sapiens) [18] and 0.575 in assay [19]. Moreover, the z-score in [7] was 0.991; in [9], -1.91 (inactive); in assay [11], -3.75 (inactive); in assay [12], 0.0933 (inactive); in assay [13] it was 5.12 (inactive); in assay [14], -0.366 (inactive).

In the case of `COC(=O)[C@@]1(Cc2ccccc2)[C@H]2c3cc(C(=O)N4CCCC4)n(Cc4nc5ccccc5[nH]4)c3C[C@H]2CN1C(=O)c1ccccc1`, the composite z-score in assay [1] was 2.51; in assay [2] it was 1.24; in assay [3], 1.22; in assay [4], 0.656; in assay [5], 1.11; in assay [6] it was -0.297. The composite z-score with Lefty1 is -0.931; in [8], 0.726; in assay [10], 0.0972; in [15], 1.51; in assay [16] it was 0.427; with Torsin-1A (Homo sapiens) [17], 0.746. The composite z-score with Torsin-1A (Homo sapiens) [18] is 1.24; in assay [19], -0.105. The z-score in [7] is 1.05; in assay [9] it was 1.5 (inactive); in assay [11] it was -2.97 (inactive); in [12] it was -0.509 (inactive); in assay [13] it was 0.773 (inactive); in assay [14], 1.46 (inactive).
